Assay [1] addresses Aryl hydrocarbon receptor (Homo sapiens) (UniProt P35869). The assay can be described thus: qHTS assay to identify small molecule that activate the aryl hydrocarbon receptor (AhR) signaling pathway (AID 743085).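 Also: HG2L7.5c1 human HepG2 liver cells with stably integrated DRE-driven firefly reporter; series mostly up to about 70 µM; nearly all actives have a fitted effect of over 15% in size.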 The procedure, abridged: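 Reporter assay in engineered HepG2 line HG2L7.5c1, whose plasmid carries twenty dioxin responsive elements upstream of firefly luciferase. Treatment lasted 24 h at 37C; ONE-Glo luminescence gauged induction.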

Assay [2] can be described thus: qHTS assay to identify small molecule that activate the aryl hydrocarbon receptor (AhR) signaling pathway - cell viability counter screen (AID 743086). Also: nearly all actives have a fitted effect of over 45% in size. Also: potency is read from the fitted curve at half-maximal effect. The procedure, abridged: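 HepG2-AhR-luc (HG2L7.5c1) cells, 4000/well, treated 24 h at 37 C with compound; viability measured as CellTiter-Fluor fluorescence after 30 min in the same wells as the luciferase read.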
On the technique in general: In qHTS, concentration-response curves come from the screen itself.

Assay [3] is described as follows: qHTS assay for small molecule agonists of the antioxidant response element (ARE) signaling pathway - cell viability counter screen (AID 743203; calls by dose curve; also: nearly all actives have a fitted effect of over 55% in size; also: potency is read from the fitted curve at half-maximal effect). The procedure, abridged: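 ATP content via CellTiter-Glo luminescence served as the viability measure. Cells: ARE-bla HepG2, 2,000 per well. Exposure: 16 hrs, 37C/5% CO2.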
Assay [4] in a line: qHTS assay for small molecule activators of the heat shock response signaling pathway - cell viability counter screen (AID 743209). Also: nearly all actives have a fitted effect of over 50% in size. Also: potency is read from the fitted curve at half-maximal effect. The procedure, abridged: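 Compounds dissolved in DMSO were added to overnight-plated HSE-bla HeLa cells and left 5 h at 37 C. Cell viability was quantified by luminescence using CellTiter-Glo.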
Assay [5] can be described thus: qHTS assay to identify small molecule agonists of the peroxisome proliferator-activated receptor delta (PPARd) signaling pathway - cell viability counter screen (AID 743211). Also: nearly all actives have a fitted effect of over 55% in size. Also: potency is read from the fitted curve at half-maximal effect. Put shortly:
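Multiplexed format: after the 2 h room-temperature LiveBLAzer B/G FRET step, CellTiter-Glo was added to the same wells. Luminescence after 30 min gave cell viability; compound exposure was 17 h at 37C.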

A short description of assay [6]: qHTS assay to identify small molecule antagonists of the peroxisome proliferator-activated receptor delta (PPARd) signaling pathway - cell viability counter screen (AID 743213). Also: nearly all actives have a fitted effect of over 50% in size. Also: potency is read from the fitted curve at half-maximal effect. The procedure, abridged: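 PPARd-bla HEK293H cells (3000/well) got compound plus 300 nM L165041 agonist for 17 h at 37 C. Viability in the same wells came from CellTiter-Glo luminescence after 30 min at room temperature.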

A short description of assay [7]: qHTS assay to identify small molecule agonists of the farnesoid-X-receptor (FXR) signaling pathway - cell viability counter screen (AID 743218). Also: nearly all actives have a fitted effect of over 45% in size. Also: potency is read from the fitted curve at half-maximal effect. Put shortly:
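Quantitative HTS counter screen measuring ATP-based viability via CellTiter-Glo luminescence in HEK 293T cells carrying a UAS-driven beta-lactamase reporter, after 16 h compound exposure at 37 C.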

For assay [8], the target named is Vitamin D3 receptor (Homo sapiens) (UniProt P11473). The assay can be described thus: qHTS assay to identify small molecule agonists of the vitamin D receptor (VDR) signaling pathway (AID 743222; calls by dose curve). The procedure, abridged: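 Tox21 cell reporter format: VDR-bla line, 16 h compound exposure in 5% CO2 at 37C, then fluorescence intensity after 2 h with LiveBLAzer B/G FRET substrate.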
Sequence of Vitamin D3 receptor (Homo sapiens) (P11473 whole entry, looked up): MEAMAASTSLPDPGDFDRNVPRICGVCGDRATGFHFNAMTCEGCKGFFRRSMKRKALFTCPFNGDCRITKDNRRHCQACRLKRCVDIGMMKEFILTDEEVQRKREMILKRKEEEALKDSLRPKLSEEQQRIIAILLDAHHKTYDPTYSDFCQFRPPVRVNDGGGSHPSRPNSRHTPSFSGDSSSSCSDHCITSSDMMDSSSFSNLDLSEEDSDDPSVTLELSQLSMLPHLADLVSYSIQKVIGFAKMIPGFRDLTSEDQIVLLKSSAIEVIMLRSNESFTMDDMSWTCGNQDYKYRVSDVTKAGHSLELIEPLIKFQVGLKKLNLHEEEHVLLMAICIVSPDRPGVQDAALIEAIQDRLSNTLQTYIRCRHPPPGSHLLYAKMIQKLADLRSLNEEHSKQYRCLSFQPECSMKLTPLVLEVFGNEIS

The nature of assay [9]: qHTS assay to identify small molecule antagonists of the peroxisome proliferator-activated receptor gamma (PPARg) signaling pathway - cell viability counter screen (AID 743194). Also: nearly all actives have a fitted effect of over 55% in size. Also: potency is read from the fitted curve at half-maximal effect. Conditions: Potency: co-treated with 50 nM rosiglitazone unless noted. Put shortly:
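Cytotoxicity counter screen in PPARg-bla HEK293H cells, same wells as reporter assay. Compounds plus 50 nM rosiglitazone (final) for 17 h at 37 C, then viability read by CellTiter-Glo luminescence.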

Assay [10] has as its target Peroxisome proliferator-activated receptor delta (Homo sapiens) (UniProt Q03181). The assay can be described thus: qHTS assay to identify small molecule agonists of the peroxisome proliferator-activated receptor delta (PPARd) signaling pathway (AID 743212; calls by dose curve; also: potency is read from the fitted curve at half-maximal effect). The procedure, abridged: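 Tox21 library screened in GeneBLAzer PPARd UAS-bla HEK293H cells. After compound treatment at 37 C, a FRET-based beta-lactamase substrate was applied for 2 h and fluorescence recorded.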

A short description of assay [11]: qHTS assay to identify small molecule antagonists of the farnesoid-X-receptor (FXR) signaling pathway - cell viability counter screen (AID 743221; active = well fitted cell-killing curve with a large enough effect in the repeat runs, not every such curve was filed as active; also: nearly all actives have a fitted effect of over 50% in size; also: potency is read from the fitted curve at half-maximal effect). The procedure, abridged: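 CellTiter-Glo, 30 min RT, luminescence; same wells as the LiveBLAzer FRET read. Cells: FXR-UAS-bla HEK 293T. Treatment: compound with chenodeoxycholic acid 50 uM final, 16 h at 37 C.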
For assay [12], the target named is Peroxisome proliferator-activated receptor delta (Homo sapiens) (UniProt Q03181). The experiment in a line: qHTS assay to identify small molecule antagonists of the peroxisome proliferator-activated receptor delta (PPARd) signaling pathway (AID 743215; active = well fitted inhibition curve with a large enough effect in the signal ratio in the repeat runs, not every such curve was filed as active; the % refers to the signal ratio;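 also: cells stimulated with agonist L165041 at 300 nM final during compound exposure; series mostly up to about 62 µM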). The procedure, abridged:
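Here, a reporter line (HEK293H, beta-lactamase under a UAS) measures PPARd signaling. Compounds are tested against agonist L165041 at 300 nM final concentration over 17 h at 37 C, with fluorescence read after substrate.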

The target of assay [13] is Bile acid receptor (Homo sapiens) (UniProt Q96RI1). The experiment in a line: qHTS assay to identify small molecule agonists of the farnesoid-X-receptor (FXR) signaling pathway (AID 743220; active = well fitted activation curve with a large enough effect in the signal ratio in the repeat runs, not every such curve was filed as active; the % refers to the signal ratio). Put shortly:
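FXR-UAS-bla HEK 293T cells carrying a UAS-driven beta-lactamase reporter were plated for 5 h at 37C/5% CO2, then exposed to DMSO-dissolved Tox21 10K compounds for 16 h at 37C. A LiveBLAzer B/G FRET substrate was loaded for 2 h at room temperature before fluorescence reading.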

The target in assay [14] is Vitamin D3 receptor (Homo sapiens) (UniProt P11473). The experiment in a line: qHTS assay to identify small molecule antagonists of the vitamin D receptor (VDR) signaling pathway (AID 743223; active = well fitted inhibition curve with a large enough effect in the signal ratio in the repeat runs, not every such curve was filed as active; the % refers to the signal ratio). Put shortly:
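After VDR-bla cells are plated and left 4 h at 37C, DMSO-dissolved compounds and 3 nM (final) calcitriol agonist are added. Incubation continues 16 h at 37C; FRET beta-lactamase substrate then develops 2 h at room temperature.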

Assay [15] concerns the target Peroxisome proliferator-activated receptor gamma (Homo sapiens) (UniProt P37231). The experiment in a line: qHTS assay to identify small molecule antagonists of the peroxisome proliferator-activated receptor gamma (PPARg) signaling pathway (AID 743191; calls by dose curve; also: nearly all actives have a fitted effect of over 30% in size; also: potency is read from the fitted curve at half-maximal effect). The procedure, abridged: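 GeneBLAzer PPARg UAS-bla HEK293H cells, 5 h post-plating, exposed to compounds 17 h at 37C. LiveBLAzer B/G FRET substrate added for 1 h at room temperature; beta-lactamase reporter read by fluorescence intensity.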

Assay [16] can be described thus: qHTS assay for small molecule activators of the heat shock response signaling pathway (AID 743210; active = well fitted activation curve with a large enough effect in the signal ratio in the repeat runs, with a control signal flat, not every such curve was filed as active; the % refers to the signal ratio;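 also: HeLa cells with beta-lactamase reporter driven by heat shock elements; series mostly up to about 63 µM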). The procedure, abridged: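 Following overnight attachment, HSE-bla HeLa cells received test compounds for 5 h at 37 C; beta-lactamase activity was then detected via FRET substrate fluorescence.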
Assay [17] concerns the target Bile acid receptor (Homo sapiens) (UniProt Q96RI1). The experiment in a line: qHTS assay to identify small molecule antagonists of the farnesoid-X-receptor (FXR) signaling pathway (AID 743217; active = well fitted inhibition curve with a large enough effect in the signal ratio in the repeat runs, not every such curve was filed as active; the % refers to the signal ratio). Put shortly:
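Test compounds are pin-transferred onto FXR-bla HEK 293T cells, then chenodeoxycholic acid is added at 50 uM final. After 16 h at 37 °C, LiveBLAzer B/G substrate is applied for 2 h at room temperature and fluorescence read.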

A short description of assay [18]: qHTS assay for small molecule agonists of the antioxidant response element (ARE) signaling pathway (AID 743202; active = well fitted activation curve with a large enough effect in the signal ratio in the repeat runs, not every such curve was filed as active; the % refers to the signal ratio; also: potency is read from the fitted curve at half-maximal effect). Put shortly: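 HepG2 ARE-bla cells; 16 h treatment at 37 C; FRET-based beta-lactamase fluorescence read after 2 h substrate incubation at room temperature.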
Assay [19] concerns the target Peroxisome proliferator-activated receptor gamma (Homo sapiens) (UniProt P37231). The experiment in a line: qHTS assay to identify small molecule agonists of the peroxisome proliferator-activated receptor gamma (PPARg) signaling pathway (AID 743094; active = well fitted activation curve with a large enough effect in the signal ratio in the repeat runs, not every such curve was filed as active; the % refers to the signal ratio). The procedure, abridged:
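Agonism was assessed in a beta-lactamase reporter system, HEK293H cells with a stably integrated UAS-bla construct under PPARg control; the 17 h treatment at 37C preceded a 1 h room-temperature FRET substrate read.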

Structures are written as SMILES. Records with an inconclusive call do not appear. Values without a mark were called inactive. The source made the active and inactive calls. Unless noted, calls follow the shape of the dose curve; as a rule, active = well fitted curve in the direction sought with a large enough effect in the repeat runs; inconclusive = weak or mixed curves; inactive = no such curve, though single readings can be large; an effect the other way counts as inactive or inconclusive.

Sequence of Peroxisome proliferator-activated receptor gamma (Homo sapiens) (P37231 whole entry, looked up): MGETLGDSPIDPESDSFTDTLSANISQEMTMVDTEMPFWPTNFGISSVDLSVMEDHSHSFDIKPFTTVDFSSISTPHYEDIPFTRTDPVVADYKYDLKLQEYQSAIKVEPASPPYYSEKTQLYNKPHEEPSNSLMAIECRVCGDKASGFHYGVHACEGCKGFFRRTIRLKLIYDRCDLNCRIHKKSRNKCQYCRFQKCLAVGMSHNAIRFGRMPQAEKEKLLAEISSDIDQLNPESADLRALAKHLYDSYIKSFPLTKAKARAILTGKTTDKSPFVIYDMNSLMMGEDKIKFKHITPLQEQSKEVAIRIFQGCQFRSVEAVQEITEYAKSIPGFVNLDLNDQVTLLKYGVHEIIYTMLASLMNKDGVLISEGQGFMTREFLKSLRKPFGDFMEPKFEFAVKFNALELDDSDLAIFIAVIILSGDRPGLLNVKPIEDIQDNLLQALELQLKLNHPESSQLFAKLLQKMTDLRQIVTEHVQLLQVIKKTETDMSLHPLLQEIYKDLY
Sequence of Bile acid receptor (Homo sapiens) (Q96RI1 whole entry, looked up): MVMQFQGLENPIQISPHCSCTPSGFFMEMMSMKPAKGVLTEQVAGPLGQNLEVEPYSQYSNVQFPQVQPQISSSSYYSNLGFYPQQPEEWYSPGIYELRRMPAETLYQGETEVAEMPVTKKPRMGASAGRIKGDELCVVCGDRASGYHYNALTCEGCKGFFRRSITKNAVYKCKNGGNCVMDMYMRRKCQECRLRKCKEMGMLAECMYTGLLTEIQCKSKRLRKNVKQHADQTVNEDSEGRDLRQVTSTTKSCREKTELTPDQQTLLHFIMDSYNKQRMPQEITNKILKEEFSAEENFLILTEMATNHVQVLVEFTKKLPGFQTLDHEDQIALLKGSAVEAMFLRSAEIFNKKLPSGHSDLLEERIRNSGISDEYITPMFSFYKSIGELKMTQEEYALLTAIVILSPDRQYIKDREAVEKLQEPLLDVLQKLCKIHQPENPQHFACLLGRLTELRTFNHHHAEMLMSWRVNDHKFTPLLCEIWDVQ
Sequence of Aryl hydrocarbon receptor (Homo sapiens) (P35869 whole entry, looked up): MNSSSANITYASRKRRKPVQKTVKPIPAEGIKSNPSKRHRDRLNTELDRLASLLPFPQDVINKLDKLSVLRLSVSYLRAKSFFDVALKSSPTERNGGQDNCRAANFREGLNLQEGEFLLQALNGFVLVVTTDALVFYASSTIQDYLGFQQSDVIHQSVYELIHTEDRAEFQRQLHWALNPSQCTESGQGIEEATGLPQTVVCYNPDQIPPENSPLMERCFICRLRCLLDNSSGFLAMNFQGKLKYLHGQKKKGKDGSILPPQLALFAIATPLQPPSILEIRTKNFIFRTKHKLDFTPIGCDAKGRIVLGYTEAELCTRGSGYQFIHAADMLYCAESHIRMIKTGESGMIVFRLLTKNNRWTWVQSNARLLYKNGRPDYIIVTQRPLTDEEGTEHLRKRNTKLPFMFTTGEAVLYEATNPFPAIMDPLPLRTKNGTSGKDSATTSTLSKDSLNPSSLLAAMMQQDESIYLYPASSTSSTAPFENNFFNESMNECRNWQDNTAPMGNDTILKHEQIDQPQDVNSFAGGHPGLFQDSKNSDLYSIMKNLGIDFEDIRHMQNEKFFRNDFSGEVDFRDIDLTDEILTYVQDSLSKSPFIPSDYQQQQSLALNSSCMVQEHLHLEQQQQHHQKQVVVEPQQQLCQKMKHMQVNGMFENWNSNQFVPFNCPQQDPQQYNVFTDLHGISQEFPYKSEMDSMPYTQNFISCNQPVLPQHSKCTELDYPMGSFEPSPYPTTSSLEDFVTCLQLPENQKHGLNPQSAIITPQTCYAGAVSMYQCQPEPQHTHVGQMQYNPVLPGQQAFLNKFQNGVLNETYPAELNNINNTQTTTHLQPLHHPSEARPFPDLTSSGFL
Sequence of Peroxisome proliferator-activated receptor delta (Homo sapiens) (Q03181 whole entry, looked up): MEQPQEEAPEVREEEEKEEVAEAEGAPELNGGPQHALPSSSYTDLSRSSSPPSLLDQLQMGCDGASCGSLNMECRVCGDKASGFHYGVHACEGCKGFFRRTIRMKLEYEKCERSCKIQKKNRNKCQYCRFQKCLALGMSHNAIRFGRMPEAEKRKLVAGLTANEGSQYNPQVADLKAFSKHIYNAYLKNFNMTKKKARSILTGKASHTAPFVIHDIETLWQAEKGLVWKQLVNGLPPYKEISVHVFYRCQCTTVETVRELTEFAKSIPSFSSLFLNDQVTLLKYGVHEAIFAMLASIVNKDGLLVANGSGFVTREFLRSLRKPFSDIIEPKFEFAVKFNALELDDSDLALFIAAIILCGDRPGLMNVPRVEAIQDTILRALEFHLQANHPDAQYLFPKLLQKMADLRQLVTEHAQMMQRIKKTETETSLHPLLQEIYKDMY

As to `CCC(OC(C)=O)C(CC(C)NC)(c1ccccc1)c1ccccc1` (stereo unspecified), the Potency result in [1], in [4] and in [8] was “inactive” throughout. In addition, the Potency in assay [2] was 69.2 µM (active); in assay [3], 77.6 µM (active); in assay [5], 15.5 µM (active); in assay [6] it was 30.9 µM (active); in assay [7], 61.6 µM (active).
As for `Cc1ccc([N+](=O)[O-])[c]2c1[O][Hg]2`, the Potency in assay [9] was 2.98 µM (active); in [3], 4.22 µM (active); in [4] it was 5.31 µM (active); in [5], 1.88 µM (active); in [10], 29.8 µM (active); in assay [6], 5.96 µM (active). In addition, the Potency in assay [7] is 2.37 µM (active); in assay [11] it was 1.19 µM (active).
As for `c1ccc(Nc2ccc(Nc3ccccc3)cc2)cc1`, the Potency result in assay [9], in [10], in [6], in assay [12], in [13] and in [11] was “inactive” in each case. In addition, the Potency entry in assay [8] and in assay [14] was “inactive” in each case. The Potency was 60.9 µM (active) in [3] and 24.4 µM (active) in assay [4].
`C[C@@H]1CC2=CC(=O)CC[C@@H]2[C@H]2CC[C@@]3(C)[C@@H](CC[C@]3(C)O)[C@@H]21`: the Potency entry in [15], in [9], in assay [3], in [4], in assay [16] and in assay [5] was “inactive” each time. The Potency entry in assay [6], in assay [17], in [7], in [13], in assay [11] and in assay [8] was “inactive” in each case. In assay [14], the Potency entry was “inactive”.
With `COP(=O)(OC)O/C(=C\Cl)c1cc(Cl)c(Cl)cc1Cl`, the Potency result in assay [2], in assay [4], in assay [16], in assay [5], in assay [6] and in assay [17] was “inactive” throughout. For the same compound, the Potency entry in assay [7] and in assay [13] was “inactive” throughout. For the same compound, in assay [15], the Potency was 4.9 µM (active).
For `C[C@]12Cc3cn[nH]c3C[C@@H]1CC[C@@H]1[C@@H]2CC[C@@]2(C)[C@H]1CC[C@]2(C)O`, the Potency entry in assay [9], in assay [3] and in assay [8] was “inactive” throughout. The Potency is 26.6 µM (active) in assay [18], 29.8 µM (active) in assay [6] and 33.5 µM (active) in [11].
In the case of `c1ccc2c(c1)cc1ccc3cccc4ccc2c1c34`, the Potency entry in assay [9], in assay [3], in assay [4], in assay [5], in assay [7] and in assay [11] was “inactive” each time.
Turning to `C#CCC1=C(C)C(OC(=O)C2C(C=C(C)C)C2(C)C)CC1=O` (stereo unspecified), the Potency entry in assay [1], in assay [2], in assay [9], in assay [3], in assay [4] and in assay [6] was “inactive” in each case. In addition, the Potency result in assay [12], in [7], in assay [11] and in assay [8] was “inactive” in each case.
As to `CC[C@]1(O)CC[C@H]2[C@@H]3CCC4=CCCC[C@@H]4[C@H]3CC[C@@]21C`, the Potency result in [1], in assay [19], in assay [15], in assay [9], in assay [18] and in [3] was “inactive” throughout. Besides, the Potency result in [4], in [16], in [10], in assay [6], in [12] and in assay [7] was “inactive” each time. The Potency result in [13], in [11] and in [8] was “inactive” in each case.
Regarding `C[C@]12CC[C@H]3[C@@H](CCC4=CC(=O)CC[C@@H]43)[C@@H]1CC[C@@H]2OC(=O)CCc1ccco1`, the Potency in assay [9] was 29.8 µM [setting not given] (active); in assay [4], 13.3 µM (active); in [5] it was 26.6 µM (active); in [6], 29.8 µM (active); in assay [7], 21.1 µM (active). For the same compound, the Potency entry in [8] is “inactive”.

The values are drawn from PubChem BioAssay (Tox21).
